PfG6PD inh – PfG6PD (Plasmodium falciparum) enzyme inhibition; PfGluPho enzyme, NADPH resazurin-diaphorase fluorescence; inhibition, % at 20 µM; 350,000 tested, 0.78% active; AID 504690;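 active means inhibition reaching at least a set limit at 20 µM in the primary screen, cut at about 59% in these data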;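 further: 0% = DMSO wells with substrate and 100% = DMSO wells lacking glucose-6-phosphate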
Cardio protect – protects H9c2 cardiomyocytes from peroxide injury; H2O2 injury protection, ATPLite, 2 h; protection from H2O2 cell death, % at 20 µM; 360,000 tested, 0.63% active; AID 588492;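 active means compounds giving at least 50% protection of heart cells from peroxide-induced death in the single-dose screen, raw or plate-pattern-corrected value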;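 further: 0% = DMSO wells with peroxide and 100% = DMSO wells without peroxide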
M18AAP inhibitor – blocks P. falciparum M18 aspartyl aminopeptidase. recombinant PfM18AAP, H-Glu-NHMec fluorogenic cleavage. inhibition, % at 7.35 µM. 290,000 tested, 1.2% active;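 active means inhibition above the campaign mean inhibition over all tested compounds plus 3 SD, cut at about 28% in these data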;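 further: 0% = plate median of test compound wells and 100% = 2 mM ZnCl2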
PHOSPHO1 inh – blocks human PHOSPHO1 phosphatase activity; Q8TCT1; recombinant PHOSPHO1, absorbance phosphatase assay; inhibition, % at 13.3 µM; 290,000 tested, 1.1% active; in the data active means inhibition above about 60%
ALR inh – blocks human ALR sulfhydryl oxidase activity. P55789. purified ALR, DTT oxidation, H2O2 HRP-luminol luminescence. inhibition, % (concentration not given with the values). 290,000 tested, 3.8% active. AID 485317;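 active means mean replicate inhibition above about 79%, with every replicate also reaching it, limit read from the data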
Target sequence (P55789 whole entry, looked up): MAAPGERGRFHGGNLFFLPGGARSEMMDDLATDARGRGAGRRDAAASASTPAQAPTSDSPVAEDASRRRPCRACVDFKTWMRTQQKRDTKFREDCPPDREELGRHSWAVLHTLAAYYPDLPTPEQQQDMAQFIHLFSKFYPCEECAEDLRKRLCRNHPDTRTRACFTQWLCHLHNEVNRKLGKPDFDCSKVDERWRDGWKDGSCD
Starred values were filed as active, the others as inactive; x = no result given. A selection: hits, their analogues and other compounds. The true share with any hit is near 5.6%.

SMILES	PfG6PD inh	Cardio protect	M18AAP inhibitor	PHOSPHO1 inh	ALR inh
O=c1c(Cl)c(Cl)cnn1Cc1ccccc1Cl	11	x	5	-5	95*
Cc1ccc(-c2nnn(CC(=O)N3CCCCC3)n2)cc1	-15	-1	-4	8	0
COC(=O)CCC/C=C1/SCC(NC(=O)c2ccccc2)C1=O (stereo not given)	1	22	-14	64*	10
NC(=O)N/N=C/c1c(O)ccc2oc3c(c12)CCCC3	-19	13	26	8	x
Clc1ccc(C[n+]2csc3ccccc32)cc1	57	5	38*	4	11
CCn1c(=O)n(CC)c2cc(N3CCCC3)c(NC(=O)c3ccccc3F)cc21	39	18	23	24	x
Cc1cc(C2(c3ccc(O)c(C)c3)OC(=O)c3ccccc32)ccc1O	-26	-3	-4	-3	77*
O=C(COC(=O)Cn1[nH]c(=O)c2ccccc2c1=O)NNC(=O)c1ccc(Br)cc1	-1	83*	x	x	x
COc1ccc(C(=O)c2no[n+]([O-])c2C(=O)c2ccc(OC)cc2)cc1	28	-32	-1	-9	x
CC1CCCC(=NNc2ccc3ccccc3n2)C1 (stereo not given)	7	-7	x	x	x
COc1ccc2c(/C=C/c3cc[n+](C)cc3)c[nH]c2c1	9	3	7	22	-6
Cc1cccc(NNC(=S)Nc2ccccc2)c1	3	-9	x	x	x
COc1ccc(N2CCN(CC(=O)Nc3cccc(S(=O)(=O)N4CCOCC4)c3)CC2)cc1	3	-2	6	3	78*
CCOc1ncccc1C(=O)Nc1cccc(-c2nc3cccnc3s2)c1	8	64*	-5	28	-7
COc1ccc(NC2CCCCC2NS(=O)(=O)c2ccc(C)cc2)cc1 (stereo not given)	17	-2	7	-4	87*
Cc1c(Cl)sn(-c2ccc(Cl)cc2)c1=O	106*	-24	58*	-20	x
COc1ccc(CCNC(=O)C2CC(=O)N(c3ccc(C)cc3)C2)cc1OC (stereo not given)	-12	-1	2	28	5
CCn1cnc2cc(NCc3cccc(OC)c3O)ccc21	26	-4	8	-31	94*
Cc1cc(C(=O)CSc2nnc(-c3cccnc3)n2-c2ccccc2)c(C)n1CC1CCCO1 (stereo not given)	-3	-3	8	74*	-88
O=C1CCc2cc(S(=O)(=O)NC(Cc3ccccc3)C(=O)NC3CCCCC3)ccc2N1 (stereo not given)	x	-2	0	0	8
CC1CN2C(c3ccc(Cl)cc3)=CSC2=N1 (stereo not given)	23	-4	10	3	99*
Cc1ccc(S(=O)(=O)/N=C2/C=C(Sc3ncn[nH]3)C(=O)c3ccccc32)c(C)c1	x	x	38*	76*	-5
c1ccc2c(c1)[nH]c1c(N3CCOCC3)ncnc12	11	-7	0	25	-15
CC1CCN(CCCNC(=O)c2ccc(N3CCCC3=O)cc2)CC1	5	9	2	64*	-2
O=C(c1ccc(S(=O)(=O)N2CCCCCC2)cc1)N1CCN(c2ccccc2F)CC1	12	3	-4	25	x
SMILES	PfG6PD inh	Cardio protect	M18AAP inhibitor	PHOSPHO1 inh	ALR inh
Cc1ccc(C23CC4CC(CC(CN)(C4)C2)C3)cc1	-6	-4	-15	60*	x
Cc1ccccc1Oc1ccc2c(c1)[C@@H]1C[C@H](N(C)C(=O)c3cccnc3)[C@H]([C@H](C)O)C(=O)N1CC2	18	2	x	x	x
CCCCn1c(N)c(N(CCOC)C(=O)CN(C)S(=O)(=O)c2ccc(C)cc2)c(=O)[nH]c1=O	-6	3	x	x	-2
COc1ccc(-c2cnn(-c3ccccc3)c2N)cc1OC	4	5	-7	3	90*
O=C(NCCc1cccc(C(F)(F)F)c1)C1CCC(=O)N(Cc2ccc(Cl)cc2)C1 (stereo not given)	0	-2	4	68*	-1
O=c1c2cc(F)ccc2sn1-c1ccccc1	114*	-36	x	x	48
Fc1cccc(Cl)c1CNn1cn[nH]c1=S	24	4	19	-54	82*
Cc1ccccc1OCc1nnc(SCC(=O)NCc2ccccc2)n1C	6	4	0	48	-7
CCCn1c(SCC(=O)c2ccc3c(c2)OCCO3)n[nH]c1=O	2	-3	5	17	27
Nc1cccc(-c2nc3ccccc3[nH]2)c1	5	-1	0	7	-113
NC(CSS(=O)(=O)O)=NCCC12CC3CC(CC(O)(C3)C1)C2	21	-5	18	-6	85*
